Here are results for 40 sequences from the supplement of paper PMC10338343.

± gives the standard deviation.
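Further: 1 nM active piRISC with 0.1 nM target library at 33 °C single turnover.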

This assay relates to MILI (PIWIL2) piRISC loaded with piRNA #1 (26 nt). Kind of assay: pre-steady-state target cleavage rate (min^-1); guide: piRNA #1 5'p-UGAGGUAGUAGGUUGUAUAGUAUCCA; MIWI and MILI are mouse PIWI proteins and EfPiwi is from a freshwater sponge; tags in brackets are library labels; higher = faster piRNA-guided slicing of the target. The settings on record: auxiliary factor: 500 nM mouse GTSF1. A digest of the protocol:
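The pre-steady-state cleavage rate was derived from a burst-and-steady-state fit of Cleave-'n-Seq data. For these assays, 1 nM active affinity-purified piRISC loaded with a single synthetic guide was mixed with […] a transcribed, DNA-blocked target RNA library in HEPES–potassium acetate buffer at 33 °C, with or without 500 nM GTSF1 partner protein, for 0–8 or 0–960 min. Sequencing counts of uncleaved targets were normalised to depth and to weakly complementary targets, and k3 was capped at 0.0001 min^-1 after three trials were pooled.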
Consider GGAGACCUAUGAUAACAACCUACUGACCUCA, for which the “pre-steady-state target cleavage rate” value was determined as 0.00368 ± 0.0025. Turning to GGAGACCUAUGAUAUGUUCCUACUAGGUCA, the “pre-steady-state target cleavage rate” value is less than 0.0001. The figure for GGAGUGGAUAGAUUACAACCUACUACCUCA is 0.0915 ± 0.01; for GGAGACCUAACUUUAGAACCUACUACCUCA it is 0.129 ± 0.023; for GGAGACCUAUGAAUACAACCUACUACCUAA it is 0.00505 ± 0.0032. The figure for GGAGACCUAAGUAUACAACCUACUACCUGA is 0.0424 ± 0.0093; for GGAGACCUUACAAUACAACCUACUACCUGA it is 0.0872 ± 0.013; for GGAGACCUAUGAUUACAACCUACUACCUUCA it is 0.00664 ± 0.0022.

Turning to GGAGACCUUUGUAUACAACCUACUACCUCA, the “pre-steady-state target cleavage rate” value is 0.0347 ± 0.0065. For GGAGACCUAUCUAUACAACCUACAUGCUCA, the “pre-steady-state target cleavage rate” value came out at 0.068 ± 0.021. For the sequence GGAGUGGAUACUAAACAACCUACUAGCUCA, the “pre-steady-state target cleavage rate” value was 0.0437 ± 0.0085. For GGAGACCUUACUAUACAACCGUACUACCUCA, the “pre-steady-state target cleavage rate” value turned out to be 0.00868 ± 0.0053.

With GGAGACCAUACUUUUCAACCUACUACCUCA, the “pre-steady-state target cleavage rate” value came to 0.153 ± 0.015. As for GGAGACCUUACAAUACAACCAACUACCUCA, the “pre-steady-state target cleavage rate” value was found to be 0.00567 ± 0.0032. For GGAGACCUAACUAUAGAUCCUACUACCUCA, the “pre-steady-state target cleavage rate” value stood at 0.203 ± 0.026. In the case of GGAGACCUAUGAUUACAUCCUACUACGUCA, the “pre-steady-state target cleavage rate” value is 0.00263 ± 0.0026. As for GGAGAGGAUUCUAUACAACCUACUACGUCA, the “pre-steady-state target cleavage rate” value worked out at 0.0519 ± 0.0081. For the sequence GGAGACCUAUGUAAACAACCUACUUCCUCA, the “pre-steady-state target cleavage rate” value came out at 0.00599 ± 0.002. Regarding GGAGAGGAUACUAAAGAACCUACUACCUCA, the “pre-steady-state target cleavage rate” value is 0.179 ± 0.0099. For the sequence GGAGACCUAUCUAAUCAACCUACUACCUCA, the “pre-steady-state target cleavage rate” value was determined as 0.0267 ± 0.0037.

As to GGAGACCUAUGAUAACAACCUACUACCUCCA, the “pre-steady-state target cleavage rate” value was found to be 0.00565 ± 0.0022. Take GGAGACCUUACUAUAGUACCUACUACCUCA: the “pre-steady-state target cleavage rate” value was determined as 0.119 ± 0.0098. For GGAGACCUUACUAUACAACCUACUACCUGA, the “pre-steady-state target cleavage rate” value amounted to 0.117 ± 0.016. Take GGAGACCUAUGUAUUCAACGUACUACCUCA: the “pre-steady-state target cleavage rate” value came out at 0.00676 ± 0.0018. For the sequence GGAGUGGAUUCUAUACAACCAACUACCUCA, the “pre-steady-state target cleavage rate” value is 0.00438 ± 0.0023. The figure for GGAGACCUUACUAUACAACGUACUAGCUCA is 0.0137 ± 0.0043; for GGAGACCUUACUAAUCAACCUACUACCUCA it is 0.11 ± 0.016. In the case of GGAGACCUAACUAUACAUCCUUCUACCUCA, the “pre-steady-state target cleavage rate” value is 0.0117 ± 0.0069. The figure for GGAGUGGAUCCUAUACAACCUACUACCUCA is 0.156 ± 0.027; for GGAGACCAUACUAUAGAACCUACUACCACA it is 0.0789 ± 0.021.

With GGAGACCUUACUAUACAUCCUACUAGCUCA, the “pre-steady-state target cleavage rate” value was 0.2 ± 0.024. On to GGAGACCUAUCUAUACAACCUUCUACCUCA, for which the “pre-steady-state target cleavage rate” value was 0.00553 ± 0.0024. The figure for GGAGACGAUAGUAUACAACGUACUACCUCA is 0.0209 ± 0.0035; for GGAGACCAUACUAUACAAGCUACUACCACA it is 0.32 ± 0.02; for GGAGACCUAUGAAUACAUCCUACUACGUCA it is 0.00336 ± 0.0019. For GGAGACCUAUGAUAACAACGUACUACCUCA, the “pre-steady-state target cleavage rate” value amounted to 0.00353 ± 0.0022. The figure for GGAGACCUAACUAGACAACCUACUACCUCA is 0.0997 ± 0.02; for GGAGACCUAUCUAUACAACCUAUUACCUCA it is 0.0974 ± 0.01. The figure for GGAGACCUAUCAAUACAACCUACUAGCUCA is 0.0299 ± 0.0076; for GGAGACCUUAGUAUACAACCUACAACCUCA it is 0.0865 ± 0.013.
